# In PubChem BioAssay AID1645838 (ICCB-Longwood Screening Facility, Harvard Medical School, 2021):
# About 100 (5%) of roughly 2,000 compounds were called active. Cut-off read from the data, not from the text of the source: active = z-score above about 2; inactive = the rest. What follows is part of a selection rich in actives, with near analogues and random picks from the rest.
# Assay: supercomplex reporter luminescence per Hoechst cell count – Hoechst nuclei count (AID 1645838);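 note: control cybrid cells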;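 for z-score: higher means more mitochondrial supercomplex formation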
# Details: Cells, luminescence/Hoechst cell count ratio; for z-score: stronger effect = higher value; for cell count: measured here: cell number, Hoechst nuclei count
# [1] = library stock concentration (final well concentration not given) 80 uM
# [2] = library stock concentration (final well concentration not given) 400 uM
# [3] = library stock concentration (final well concentration not given) 2 mM
# [4] = library stock concentration (final well concentration not given) 10 mM
# [5] = library stock concentration (final well concentration not given) 46 uM
smiles,measurement,setting,value
CCCCC(C)(C)[C@H](O)/C=C/[C@H]1[C@H](O)CC(=O)[C@@H]1CCCCCCC(=O)O,z-score,,-0.22 (inactive)
same,cell count,,5310
O=C(O)c1cc(C(F)(F)F)ccc1N1CCC(OCc2ccccn2)C1 (stereo unspecified),z-score,[1],-0.188 (inactive)
same,z-score,[2],-0.142 (inactive)
same,z-score,[3],-0.236 (inactive)
same,z-score,[4],-0.254 (inactive)
same,cell count,[1],6080
same,cell count,[2],6070
same,cell count,[3],6240
same,cell count,[4],5970
CCCCC[C@H](O)/C=C/[C@H]1CCC(=O)[C@@H]1C/C=C\CCCC(=O)O,z-score,,0.602 (inactive)
same,cell count,,5430
CCC(NC(=O)c1c(C)c(-c2ccccc2)nc2ccccc12)c1ccccc1 (stereo unspecified),z-score,[1],-0.542 (inactive)
same,z-score,[2],-0.315 (inactive)
same,z-score,[3],-0.402 (inactive)
same,z-score,[4],-0.409 (inactive)
same,cell count,[1],7010
same,cell count,[2],6770
same,cell count,[3],6520
same,cell count,[4],5870
Cc1c(Cc2ccc3ccccc3n2)c2cc(F)ccc2n1CC(=O)O,z-score,[1],-0.574 (inactive)
same,z-score,[2],-0.436 (inactive)
same,z-score,[3],-0.171 (inactive)
same,z-score,[4],-0.183 (inactive)
same,cell count,[1],6030
same,cell count,[2],6070
same,cell count,[3],6110
same,cell count,[4],5700
Cc1c(-c2ccc(-c3ccccc3F)cc2)nc2ccc(F)cc2c1C(=O)O,outcome,library stock 10 mM,inactive; censored for cell count
same,z-score,[1],-0.011 (inactive)
same,z-score,[2],9.53 (active)
same,z-score,[3],9.71 (active)
same,cell count,[1],5350
same,cell count,[2],2330
same,cell count,[3],1790
O=C(O)CCC/C=C/C[C@@H]1[C@@H](CC[C@@H](O)CCc2ccccc2)[C@H](O)C[C@@H]1O,z-score,,-0.13 (inactive)
same,cell count,,5360
Nc1ccccc1NC(=O)CCCCCCC(=O)Nc1ccccc1,z-score,,0.265 (inactive)
same,cell count,,5570
O=C(CCCCCCC(=O)Nc1ccccc1)NO,z-score,,0.328 (inactive)
same,outcome,library stock 10 mM,inactive; censored for cell count
same,z-score,[1],0.428 (inactive)
same,z-score,[2],2.1 (active)
same,z-score,[3],10.2 (active)
same,cell count,,5300
same,cell count,[1],5490
same,cell count,[2],4770
same,cell count,[3],3220
CC(C)(C)C(=O)Nc1ccccc1,z-score,,-0.189 (inactive)
same,cell count,,5010
CCCCCCCCCCCCCCCCSC[C@H](COP(=O)([O-])OCC[N+](C)(C)C)NC(=O)CCCCCCCCCCCCCCC,z-score,,-0.387 (inactive)
same,cell count,,5820
C#CCC(Cc1cnc2nc(N)nc(N)c2n1)c1ccc(C(=O)NC(CCC(=O)O)C(=O)O)cc1 (stereo unspecified),outcome,library stock 278 µM,inactive; censored for cell count
same,outcome,library stock 1.67 mM,inactive; censored for cell count
same,outcome,library stock 10 mM,inactive; censored for cell count
same,z-score,[5],1.41 (inactive)
same,cell count,[5],2070
CCCCCCCCCCCCCCC(=O)N[C@H]1CCOC1=O,outcome,,inactive; censored for cell count
CSCCC(NC(=O)C(CC(C)C)NC(=O)CNC(=O)C(NC(=O)C(Cc1ccccc1)NC(=O)C(CO)NC(=O)C(CC(=O)O)NC(=O)[C@H](NC(=O)C(CCCCN)NC(=O)C(N)Cc1cnc[nH]1)C(C)O)C(C)C)C(N)=O (stereo partly specified),z-score,[1],-0.214 (inactive)
same,z-score,[2],-0.449 (inactive)
same,z-score,[3],-0.151 (inactive)
same,z-score,[4],-0.389 (inactive)
same,cell count,[1],6630
same,cell count,[2],6610
same,cell count,[3],6500
same,cell count,[4],6040
